In PubChem BioAssay (NCATS):
Values without a mark were called inactive. Results filed as inconclusive are left out. Where a call stands in place of a potency, no number is given. Activity calls are given as the source filed them. Unless noted, the call rests on the fitted dose curve; in most records, active means well fitted curve in the direction sought with a large enough effect; inconclusive means small, poorly fitted or top-dose-only effect, or another doubt; inactive means no such curve, though single readings can be large; an effect the other way counts as inactive or inconclusive.

Key:
[1] = target: Cytochrome P450 1A2 (Homo sapiens) (UniProt P05177); assay: p450-cyp1a2 (AID 410; calls by dose curve; further: potency means the concentration at half of the fitted maximal effect)
Sequence of Cytochrome P450 1A2 (Homo sapiens) (P05177 whole entry, looked up): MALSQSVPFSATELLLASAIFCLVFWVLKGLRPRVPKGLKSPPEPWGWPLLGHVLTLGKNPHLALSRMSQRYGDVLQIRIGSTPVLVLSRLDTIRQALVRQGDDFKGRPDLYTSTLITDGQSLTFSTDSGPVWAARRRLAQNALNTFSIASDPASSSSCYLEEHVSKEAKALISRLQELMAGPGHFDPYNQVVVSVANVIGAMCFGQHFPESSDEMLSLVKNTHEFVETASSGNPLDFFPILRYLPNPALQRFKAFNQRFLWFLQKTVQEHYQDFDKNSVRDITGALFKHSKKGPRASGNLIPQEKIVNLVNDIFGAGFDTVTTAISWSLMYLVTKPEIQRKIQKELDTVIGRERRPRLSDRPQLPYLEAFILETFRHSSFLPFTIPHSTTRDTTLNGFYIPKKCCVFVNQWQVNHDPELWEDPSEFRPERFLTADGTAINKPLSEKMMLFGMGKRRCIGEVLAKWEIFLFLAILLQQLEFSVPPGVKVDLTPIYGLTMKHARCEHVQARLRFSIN
Procedure, shortened: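 Read-out is luminescence from luciferin produced by CYP1A2 demethylation of Luciferin-ME (100uM, at Km). Detection reagent stopped the 60 min NADPH-dependent reaction; signals were normalized to 57 uM furafylline.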

[2] = target: Glucocorticoid receptor (Homo sapiens) (UniProt P04150); assay: GR-GFP Redistribution (AID 450;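 active means compounds whose dose series gives a full or clear partial fitted curve of increased nuclear translocation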; further: potency means the concentration at half of the fitted maximal effect)
Sequence of Glucocorticoid receptor (Homo sapiens) (P04150 whole entry, looked up, the tested form may be a part): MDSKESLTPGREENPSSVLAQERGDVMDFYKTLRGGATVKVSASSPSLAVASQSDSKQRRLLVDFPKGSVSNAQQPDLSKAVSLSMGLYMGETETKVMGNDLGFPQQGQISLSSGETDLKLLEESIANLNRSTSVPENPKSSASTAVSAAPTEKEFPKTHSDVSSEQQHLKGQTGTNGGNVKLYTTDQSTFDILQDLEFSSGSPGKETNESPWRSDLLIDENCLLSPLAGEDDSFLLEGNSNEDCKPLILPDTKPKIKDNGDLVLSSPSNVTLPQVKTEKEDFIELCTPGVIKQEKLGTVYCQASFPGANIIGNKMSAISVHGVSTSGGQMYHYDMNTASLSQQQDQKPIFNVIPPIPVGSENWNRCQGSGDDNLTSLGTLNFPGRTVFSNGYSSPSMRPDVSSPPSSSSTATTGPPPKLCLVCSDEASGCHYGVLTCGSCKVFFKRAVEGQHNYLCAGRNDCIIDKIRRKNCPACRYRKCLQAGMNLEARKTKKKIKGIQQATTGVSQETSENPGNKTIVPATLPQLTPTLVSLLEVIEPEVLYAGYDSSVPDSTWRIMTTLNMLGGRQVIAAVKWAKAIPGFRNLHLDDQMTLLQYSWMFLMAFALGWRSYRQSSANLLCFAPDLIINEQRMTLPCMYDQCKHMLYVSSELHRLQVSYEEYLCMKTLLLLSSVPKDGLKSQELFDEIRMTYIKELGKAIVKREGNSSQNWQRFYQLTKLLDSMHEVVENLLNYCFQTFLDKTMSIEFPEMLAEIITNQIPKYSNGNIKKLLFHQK

[3] = target: Glucocorticoid receptor (Homo sapiens) (UniProt P04150); assay: GR-EFC Redistribution (AID 451; calls by dose curve; further: potency means the concentration at half of the fitted maximal effect); details: CHO-K1 GR-EFC translocation, beta-gal luminescence, 2 h
Procedure, shortened: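 Translocation of GR-ED fusion to nuclear EA restores b-gal, read by luminescence after 1 h room-temperature detection. Engineered CHO-K1 biosensor cells, 1,000/well, exposed 2 h at 37 C to titrations up to 46 uM final.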

[4] = target: Mitogen-activated protein kinase 10 (Mus musculus) (UniProt Q61831); assay: JNK3 AlphaScreen Assay (AID 530; active means well fitted curve in either direction with a large enough effect, not every such curve was filed as active;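 further: kinase came from lysate of stimulated human HepG2 cells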; further: potency means the concentration at half of the fitted maximal effect)
Procedure, shortened: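 Kinase buffer: 20 mM Tris-HCl pH 7.6, 10 mM MgCl2, 1 mM DTT, 0.1 mM Na3VO4, 0.01% Tween-20; ATP 10 uM. Substrate biotin-GST-cJun(1-79), enzyme from activated HepG2 lysates. Detection by Ser73 phospho-antibody AlphaScreen.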

[5] = target: Cytochrome P450 2C9 (Homo sapiens) (UniProt P11712); assay: qHTS Assay for Inhibitors and Substrates of Cytochrome P450 2C9 (AID 883); further: nearly all actives have a fitted effect of over 60% in size; further: potency means the concentration at half of the fitted maximal effect
Sequence of Cytochrome P450 2C9 (Homo sapiens) (P11712 whole entry, looked up): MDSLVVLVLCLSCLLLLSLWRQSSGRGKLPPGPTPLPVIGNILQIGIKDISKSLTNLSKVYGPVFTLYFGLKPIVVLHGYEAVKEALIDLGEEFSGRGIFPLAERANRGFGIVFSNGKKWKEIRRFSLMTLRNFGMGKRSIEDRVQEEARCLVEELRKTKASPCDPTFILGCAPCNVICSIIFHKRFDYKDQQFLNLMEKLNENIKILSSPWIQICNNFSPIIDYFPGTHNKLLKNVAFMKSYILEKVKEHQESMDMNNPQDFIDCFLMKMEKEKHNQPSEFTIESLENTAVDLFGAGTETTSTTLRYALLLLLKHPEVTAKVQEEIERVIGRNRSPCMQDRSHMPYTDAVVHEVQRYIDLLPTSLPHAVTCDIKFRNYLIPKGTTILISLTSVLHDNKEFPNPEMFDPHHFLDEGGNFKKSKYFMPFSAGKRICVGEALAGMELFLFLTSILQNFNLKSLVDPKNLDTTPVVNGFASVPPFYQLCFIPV
Procedure, shortened: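 Inhibition of CYP2C9 is scored as loss of luminescence, with 57uM sulphaphenazole defining 100% inhibition. Substrate Luciferin-H is used at 100uM, equal to its KM; enzyme at 10nM in 25mM KPO4, 60 min at 37C with NADPH regeneration.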

[6] = target: Cytochrome P450 2D6 (Homo sapiens) (UniProt P10635); assay: qHTS Assay for Inhibitors and Substrates of Cytochrome P450 2D6 (AID 891); further: nearly all actives have a fitted effect of over 60% in size; further: potency means the concentration at half of the fitted maximal effect
Sequence of Cytochrome P450 2D6 (Homo sapiens) (P10635 whole entry, looked up): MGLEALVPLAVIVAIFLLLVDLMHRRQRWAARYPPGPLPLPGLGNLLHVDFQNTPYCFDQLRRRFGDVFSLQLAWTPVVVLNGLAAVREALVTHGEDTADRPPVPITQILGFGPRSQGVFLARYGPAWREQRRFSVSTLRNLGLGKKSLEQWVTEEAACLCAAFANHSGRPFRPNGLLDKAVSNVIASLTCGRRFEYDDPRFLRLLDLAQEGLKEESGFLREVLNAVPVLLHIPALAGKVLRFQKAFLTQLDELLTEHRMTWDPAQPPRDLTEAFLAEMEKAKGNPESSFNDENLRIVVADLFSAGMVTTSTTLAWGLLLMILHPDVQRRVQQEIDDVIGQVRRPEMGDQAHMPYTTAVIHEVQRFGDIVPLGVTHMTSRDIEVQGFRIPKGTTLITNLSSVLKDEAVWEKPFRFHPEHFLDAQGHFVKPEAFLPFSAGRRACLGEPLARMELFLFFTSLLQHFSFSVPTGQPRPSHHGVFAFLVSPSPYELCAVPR
Procedure, shortened: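 Luminescent read-out of luciferin formed by 5 nM human CYP2D6 demethylating 30 uM Luciferin-ME EGE (Km level) over 60 min at room temperature after NADPH regeneration addition. Data normalized to full inhibition by 1.43 uM quinidine.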

[7] = target: Cytochrome P450 2C19 (Homo sapiens) (UniProt P33261); assay: qHTS Assay for Inhibitors and Substrates of Cytochrome P450 2C19 (AID 899); further: nearly all actives have a fitted effect of over 60% in size; further: potency means the concentration at half of the fitted maximal effect
Sequence of Cytochrome P450 2C19 (Homo sapiens) (P33261 whole entry, looked up): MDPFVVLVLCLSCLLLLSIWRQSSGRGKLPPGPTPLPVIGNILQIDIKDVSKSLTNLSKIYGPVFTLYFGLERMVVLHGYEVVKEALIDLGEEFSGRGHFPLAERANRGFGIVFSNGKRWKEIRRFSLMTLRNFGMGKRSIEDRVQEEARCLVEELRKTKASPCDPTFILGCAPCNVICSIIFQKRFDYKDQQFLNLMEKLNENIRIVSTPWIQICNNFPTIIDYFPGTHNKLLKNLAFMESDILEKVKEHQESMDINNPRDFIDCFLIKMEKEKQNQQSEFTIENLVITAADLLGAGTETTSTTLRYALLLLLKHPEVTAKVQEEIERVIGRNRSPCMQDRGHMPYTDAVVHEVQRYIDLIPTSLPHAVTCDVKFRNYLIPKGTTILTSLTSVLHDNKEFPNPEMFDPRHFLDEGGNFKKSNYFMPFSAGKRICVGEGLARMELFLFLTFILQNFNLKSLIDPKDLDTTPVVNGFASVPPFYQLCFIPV
Procedure, shortened: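 5nM enzyme + 10uM Luciferin-H EGE (=KM), 50mM KPO4; cpd pin-transferred, 10 min 37C; NADPH regen, 60 min 37C; stopped w/ luciferin detection reagent, 20 min; luminescence. Normalized to 57uM ketoconazole (AC100).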

[8] = target: Cytochrome P450 3A4 (Homo sapiens) (UniProt P08684); assay: qHTS Assay for Inhibitors and Substrates of Cytochrome P450 3A4 (AID 884); further: potency means the concentration at half of the fitted maximal effect; nearly all actives have a fitted effect of over 50% in size
Sequence of Cytochrome P450 3A4 (Homo sapiens) (P08684 whole entry, looked up): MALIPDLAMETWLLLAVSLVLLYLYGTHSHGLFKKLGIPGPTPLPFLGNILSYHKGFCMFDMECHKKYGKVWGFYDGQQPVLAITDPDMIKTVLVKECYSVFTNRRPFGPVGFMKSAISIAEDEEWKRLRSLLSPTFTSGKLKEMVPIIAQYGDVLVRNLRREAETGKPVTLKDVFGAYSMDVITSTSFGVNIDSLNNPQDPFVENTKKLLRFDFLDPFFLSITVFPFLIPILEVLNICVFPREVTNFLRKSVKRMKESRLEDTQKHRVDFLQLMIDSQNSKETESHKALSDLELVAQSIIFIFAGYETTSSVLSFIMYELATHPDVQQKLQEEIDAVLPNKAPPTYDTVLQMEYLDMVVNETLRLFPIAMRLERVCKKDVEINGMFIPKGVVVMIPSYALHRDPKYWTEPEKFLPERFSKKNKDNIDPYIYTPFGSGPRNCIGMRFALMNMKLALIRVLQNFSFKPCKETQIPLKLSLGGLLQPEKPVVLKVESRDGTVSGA
Procedure, shortened: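 Luminescent readout of luciferin produced by CYP3A4 (20 nM) dealkylation of Luciferin-PPXE, 25 uM (its KM). NADPH-driven reaction ran 60 min at RT after 10 min compound preincubation; data scaled to 57 uM ketoconazole as 100% inhibition.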

[9] = target: Cytochrome P450 3A4 (Homo sapiens) (UniProt P08684); assay: qHTS Assay for Activators of Cytochrome P450 3A4 (AID 885); further: nearly all actives have a fitted effect of over 65% in size
Procedure, shortened: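 Using 20nM recombinant human CYP3A4 in potassium phosphate (200mM), substrate Luciferin-PPXE at 25uM, luminescent luciferin detection followed a 60-min RT NADPH reaction; data scaled to 57 uM ketoconazole.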

[10] = target: DNA dC->dU-editing enzyme APOBEC-3G (Homo sapiens) (UniProt Q9HC16); assay: qHTS for inhibitors of Vif-A3G interactions: Validation (AID 588379)
Sequence of DNA dC->dU-editing enzyme APOBEC-3G (Homo sapiens) (Q9HC16 whole entry, looked up): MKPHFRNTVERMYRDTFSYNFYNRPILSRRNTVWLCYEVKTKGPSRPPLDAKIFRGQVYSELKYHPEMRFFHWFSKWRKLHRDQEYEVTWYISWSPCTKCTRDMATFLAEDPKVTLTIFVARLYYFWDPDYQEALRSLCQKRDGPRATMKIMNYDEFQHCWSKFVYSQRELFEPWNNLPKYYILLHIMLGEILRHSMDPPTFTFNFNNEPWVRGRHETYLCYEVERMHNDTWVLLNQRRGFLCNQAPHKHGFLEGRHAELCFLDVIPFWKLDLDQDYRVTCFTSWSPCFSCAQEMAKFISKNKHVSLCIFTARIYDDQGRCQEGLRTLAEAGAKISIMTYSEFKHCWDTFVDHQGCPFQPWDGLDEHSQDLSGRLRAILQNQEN
Procedure, shortened: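 Yellow fluorescence (Ex 488, Em 500-530) of Vif-coexpressing HeLa A3G-eYFP cells, scanned by Acumen cytometer, reports blocked A3G degradation. Cells plated at 700/well overnight at 37 deg C before compound addition, then a further overnight compound incubation at 37 deg C.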

[11] = target: 3',5'-cyclic-AMP phosphodiesterase 4B (Homo sapiens) (UniProt Q07343); assay: qHTS Assay for Inhibitors of PDE-IV (AID 607; active means well fitted activation curve with a large enough effect in the main read-out, with a control signal flat, not every such curve was filed as active)
Sequence of 3',5'-cyclic-AMP phosphodiesterase 4B (Homo sapiens) (Q07343 whole entry, looked up): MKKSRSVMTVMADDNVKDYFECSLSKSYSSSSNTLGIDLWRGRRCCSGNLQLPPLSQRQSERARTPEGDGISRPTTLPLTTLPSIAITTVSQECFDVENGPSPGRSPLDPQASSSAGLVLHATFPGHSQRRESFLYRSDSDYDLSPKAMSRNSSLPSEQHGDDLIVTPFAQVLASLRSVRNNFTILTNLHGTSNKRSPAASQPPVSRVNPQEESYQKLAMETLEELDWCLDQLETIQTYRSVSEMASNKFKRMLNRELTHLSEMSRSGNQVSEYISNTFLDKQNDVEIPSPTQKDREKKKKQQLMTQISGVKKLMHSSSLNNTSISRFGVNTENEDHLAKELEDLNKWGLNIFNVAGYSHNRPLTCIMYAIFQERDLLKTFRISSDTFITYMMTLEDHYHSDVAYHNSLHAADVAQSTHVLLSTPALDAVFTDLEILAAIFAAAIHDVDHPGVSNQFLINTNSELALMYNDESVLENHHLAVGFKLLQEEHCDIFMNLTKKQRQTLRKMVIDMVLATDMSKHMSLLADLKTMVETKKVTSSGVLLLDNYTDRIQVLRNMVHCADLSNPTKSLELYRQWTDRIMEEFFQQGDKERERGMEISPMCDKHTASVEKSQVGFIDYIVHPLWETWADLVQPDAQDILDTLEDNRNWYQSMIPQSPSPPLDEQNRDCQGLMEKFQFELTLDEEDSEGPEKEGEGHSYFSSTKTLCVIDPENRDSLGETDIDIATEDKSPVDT
Procedure, shortened: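 Live HEK293 cells with a modified cyclic nucleotide-gated (CNG) channel report intracellular cAMP via membrane-potential dye fluorescence (ex 535/em 590 nm). Endogenous PDE-IV was targeted. Compounds were tested at up to 22.9 uM final; RO 20-1724 100 uM served as control.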

Row | Compound | Potency [1] | Potency [2] | Potency [3] | Potency [4] | Potency [5] | Potency [6] | Potency [7] | Potency [8] | Potency [9] | outcome [10] | Potency [11]
1 | O=C1C=CC2=C3c4cc(O)c(O)cc4C[C@@]3(O)COC2=C1O | 39.8 µM (active) | > 46 µM | > 46 µM | 0.501 µM (active) | 3.98 µM (active) | 25.1 µM (active) | 6.31 µM (active) |  |  |  | 
2 | O=c1c(O)c(-c2cccc(O)c2)oc2ccccc12 | 0.501 µM (active) | > 46 µM | > 46 µM |  | 15.8 µM (active) |  | 25.1 µM (active) | 15.8 µM (active) | inactive | inactive | 
3 | CC(C)C[C@@H](CC(=O)N[C@H](CC(=O)N[C@@H]1CCCC[C@H]1C(=O)N[C@H](CC(=O)N[C@@H](CCC(=O)O)CC(=O)O)Cc1c[nH]c2ccccc12)C(C)C)NC(=O)[C@@H]1CCCC[C@H]1N | inactive |  | > 46 µM | inactive | inactive | inactive | inactive |  |  |  | inactive
4 | CC(C)C[C@@H](CC(=O)N[C@@H](CCCN)CC(=O)N[C@@H]1CCCC[C@H]1C(=O)N[C@H](CC(=O)N[C@@H](CCC(=O)O)CC(=O)O)Cc1ccccc1)NC(=O)[C@@H]1CCCC[C@H]1N | inactive |  | > 46 µM | inactive |  | inactive |  |  |  |  | inactive
5 | CC(C)[C@@H](CC(=O)N[C@@H]1CCNC[C@H]1C(=O)N[C@H](CC(=O)N[C@@H](CCC(=O)O)CC(=O)O)Cc1ccccc1)NC(=O)C[C@H](CO)NC(=O)[C@@H]1CCCC[C@H]1N | inactive |  | > 46 µM | inactive | inactive | inactive | inactive |  |  |  | inactive
6 | CC(C)[C@@H](CC(=O)N[C@@H]1CCCC[C@H]1C(=O)N[C@H](CC(=O)N[C@@H](CCC(=O)O)CC(=O)O)Cc1ccccc1)NC(=O)C[C@H](Cc1c[nH]c2ccccc12)NC(=O)[C@@H]1CCCC[C@H]1N | inactive |  | > 46 µM | inactive | inactive | inactive |  |  |  |  | inactive
7 | CC(C)[C@@H](CC(=O)N[C@@H]1CCNC[C@H]1C(=O)N[C@H](CC(=O)N[C@@H](CCC(=O)O)CC(=O)O)Cc1c[nH]c2ccccc12)NC(=O)C[C@H](Cc1ccccc1)NC(=O)[C@@H]1CNCC[C@H]1N | 31.6 µM (active) |  | > 46 µM | inactive | inactive | inactive |  |  |  |  | inactive
8 | CC(C)[C@@H](CC(=O)N[C@@H]1CCNC[C@H]1C(=O)N[C@H](CC(=O)N[C@@H](CCC(=O)O)CC(=O)O)Cc1c[nH]c2ccccc12)NC(=O)C[C@H](Cc1ccccc1)NC(=O)[C@@H]1CCCC[C@H]1N | 31.6 µM (active) |  | > 46 µM | inactive | inactive | inactive | inactive |  |  |  | inactive
9 | CC(C)[C@@H](CC(=O)N[C@@H]1CCNC[C@H]1C(=O)N[C@H](CC(=O)N[C@@H](CCC(=O)O)CC(=O)O)Cc1ccccc1)NC(=O)C[C@H](Cc1c[nH]c2ccccc12)NC(=O)[C@@H]1CCCC[C@H]1N | 39.8 µM (active) |  | > 46 µM | inactive | inactive | inactive | inactive |  |  |  | inactive
10 | NCCC[C@@H](CC(=O)N[C@@H]1CCCC[C@H]1C(=O)N[C@H](CC(=O)N[C@@H](CCC(=O)O)CC(=O)O)Cc1c[nH]c2ccccc12)NC(=O)C[C@H](Cc1ccccc1)NC(=O)[C@@H]1CNCC[C@H]1N | 15.8 µM (active) |  | > 46 µM | inactive | inactive | inactive | inactive |  |  |  | inactive
11 | C[C@@H]1C[C@@]2(C)Oc3ccccc3[C@H]3OC[C@]1(COC(=O)Nc1ccccc1)[C@@H](C)[C@@H]32 | 15.8 µM (active) | > 46 µM | > 46 µM |  | 20 µM (active) | inactive | 10 µM (active) |  |  |  | 
